Source: PubChem BioAssay
Compounds with a hit are over-represented: about 4.6% of the library has one in this group of screens.
TRHR agonist: TRH receptor (human) agonism; P34981; TRHR cells, calcium flux fluo-8, FDSS agonist mode; activation, % at 2 µM; 360,000 compounds, 0.18% hits; AID 493084
Target sequence (P34981 whole entry, looked up): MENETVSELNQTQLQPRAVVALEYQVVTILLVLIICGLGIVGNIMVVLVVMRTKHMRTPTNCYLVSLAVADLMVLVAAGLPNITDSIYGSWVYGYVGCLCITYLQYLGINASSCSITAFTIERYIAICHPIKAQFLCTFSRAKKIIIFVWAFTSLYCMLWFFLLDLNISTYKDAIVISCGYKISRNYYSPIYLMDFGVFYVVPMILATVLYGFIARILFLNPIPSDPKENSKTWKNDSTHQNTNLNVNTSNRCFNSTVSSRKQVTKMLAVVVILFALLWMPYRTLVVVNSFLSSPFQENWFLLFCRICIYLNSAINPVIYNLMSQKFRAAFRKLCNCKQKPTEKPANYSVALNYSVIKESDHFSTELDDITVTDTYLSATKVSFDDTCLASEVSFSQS
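TRHR-expressing cells, plated overnight in medium with 10% serum, were loaded with fluo-8 calcium dye at room temperature. After a 10 s baseline, library compound was pin-added and calcium release was recorded kinetically (ex 480/em 530) as agonist response.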
D1 antagonist: antagonists of human D1 dopamine receptor; activity change, negative = inhibition, % at 10 µM; HEK293 TREx D1 cells, calcium flux, dopamine EC80; stronger effect = lower value; 360,000 compounds, 3.2% hits; in the data active = activity change below about -30%
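Calcium flux readout: force-coupled, inducible Hek293 Trex D1 line, cells induced overnight at 30 C with tetracycline, dye-loaded 30–90 min at RT. Antagonism scored against EC80 dopamine challenge given 180 s after compound.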
D1 potentiator: enhances dopamine response at the human D1 receptor. P21728. HEK293 TREx D1 cells, calcium flux, dopamine EC20 potentiation. potentiation, % at 10 µM. 360,000 compounds, 0.036% hits; in the data active = potentiation above about 30%
D1 ag: activates the human D1 dopamine receptor; P21728; HEK293 T-REx D1 cells, calcium flux, agonist mode; activation, % at 2 µM; 360,000 compounds, 1% hits
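Tetracycline-induced HEK293 TREx D1 cells, force-coupled to calcium signalling, were dye-loaded with a no-wash calcium kit. Compound was pin-added after a 10 s baseline. Fluorescence was read kinetically at 1 cycle/s for 180 s, with calcium rises flagged as agonism.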
TRHR enhancer: allosteric enhancers of human TRH receptor. TRHR cells, fluo-8 calcium fluorescence, EC20 TRH enhancement. enhancement, % at 2 µM. 360,000 compounds, 0.66% hits. AID 493056; in the data active = enhancement above about 30%
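TRHR-expressing cells loaded with fluo-8 calcium dye were read kinetically (ex 480/em 530) during compound addition, then stimulated with an EC20 of TRH (10 nM final). Enhancement of the Gq-mediated intracellular calcium response was scored.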
Of the large screens only hits and unclear results are named; the others gave an inactive call. Rule as the data show it, unless noted: active = activation above about 30%; inactive = the rest.

O=C(CSc1nnc2ccc(-c3ccc(F)cc3)nn12)N1CCCC1	D1 antagonist -32
N=c1n(CCO)c2ccccc2n1CCOc1ccc(F)cc1	none
CCCCCC/C(=N\NS(C)(=O)=O)c1ccccc1	D1 antagonist -68
NC1=NC[C@H](Cc2ccccc2)N1CCCCC1CCCCC1	none
CC(C)C(C(=O)Nc1ccncc1)c1ccc(Cl)cc1 (stereo unspecified)	D1 ag 51
CCCCN1C(=O)C2Cc3c([nH]c4ccccc34)CN2C1=S (stereo unspecified)	D1 antagonist -33.1
O=C1C(NS(=O)(=O)c2cccs2)=C(N2CCN(c3cccc(Cl)c3)CC2)C(=O)c2ccccc21	none
OCC1(Cc2cccc(C(F)(F)F)c2)CCN(Cc2cc3ccccc3o2)CC1	none
COCC1CCN(Cc2cn(Cc3ccccc3)nc2-c2cc3ccccc3o2)CC1	D1 ag 39
CCC(=O)Nc1ccc(N/C(N)=N/c2nc(C)cc(C)n2)cc1	none
COc1cc(/C=C2\SC(=S)N(NC(=O)c3cccc(O)c3)C2=O)ccc1O	TRHR agonist 75, D1 ag 110
CCOC(=O)c1c(C)[nH]c(C)c1S(=O)(=O)NCC(=O)NCc1ccc(C)cc1	none
O=C(O)c1ccc2c(c1)C(=O)N([C@H](Cc1ccc(-c3ccccc3)cc1)C(=O)O)C2=O	D1 antagonist -35
COc1cc(S(=O)(=O)NCc2ccncc2)c(OC)cc1Br	none
CC(C)(C)OC(=O)N1CCC(c2c(C(=O)NCCN3CCC(Cc4ccccc4)CC3)cnn2-c2ccccc2)CC1	D1 ag 56
CCOP(=O)(CN(CC)C(=O)c1ccccc1Br)OCC	none
O=[N+]([O-])c1ccc2nc(NS(=O)(=O)c3ccc(Cl)cc3)sc2c1	none
O=C1CCc2cc(S(=O)(=O)N3CCC(C(=O)Nc4nccs4)CC3)ccc2N1	none
Cc1ccc(-c2cc(C(F)(F)F)c(C#N)c(SCC(=O)Nc3ccccc3F)n2)cc1	D1 ag 72
CCOc1ccc(N2C(=O)/C(=C/c3cccs3)N(C)C2=S)cc1	D1 antagonist -37
COc1ccc2c([N+](=O)[O-])c(N3CCCC3)[nH]c2c1	none
O=C(CCCn1c(SCC(=O)Nc2ccccc2Cl)nc2ccccc2c1=O)NCC1CCCO1 (stereo unspecified)	D1 antagonist -33
O=C(CN1C(=O)NC2(CCCCC2)C1=O)Nc1ccc(F)cc1	none
O=C(CCC(=O)Nc1ccccc1)N/N=C/c1ccncc1	none
Cc1onc(-c2ccccc2)c1C(=O)Nc1ncc([N+](=O)[O-])s1	D1 antagonist -32.1, D1 ag 42.7
COc1ccc(NS(=O)(=O)c2cc(Br)cc3c2N(C(=O)C2CC2)CC3)cc1OC	TRHR enhancer 49.5
CC(C)CCNC1c2ccccc2C(=O)N1Cc1ccccc1 (stereo unspecified)	none
CN1\C(=C/C=C/C=C/C=[N+](C)C)C(C)(C)c2ccccc21	TRHR agonist 142, D1 ag 324, TRHR enhancer 47
CCc1ccc2[nH]c(=O)c(C(c3nnnn3Cc3ccc(OC)cc3)N3CCOCC3)cc2c1 (stereo unspecified)	D1 antagonist -44
O=C(Nc1ccc(Cl)cc1)c1cccs1	D1 antagonist -39.4
COc1ccc(C2NCCc3c2[nH]c2ccccc32)cc1COc1ccc(F)cc1 (stereo unspecified)	D1 ag 77
Cc1ccccc1-c1cc2nc(C)c(C)c(=O)n2[nH]1	D1 antagonist -33
COc1cc(OC)cc(C(=O)Nc2ccc(CN3CCCCC3)cc2)c1	none
COc1cccc(NC(=O)CN(C)C(=O)CC2CC3CCC2C3)c1 (stereo unspecified)	none
COC(=O)c1cc(NC(=O)Nc2cccc(Cl)c2)ccc1Cl	D1 antagonist -41
COC(=O)C(C)Oc1ccc2c(c1)O/C(=C\c1ccco1)C2=O (stereo unspecified)	none
CCN(CC(=O)Nc1ccc2c(c1)OCCO2)C(=O)C1CC(=O)N(c2ccc(OC)cc2OC)C1 (stereo unspecified)	none
CC(=O)Nc1ccc(S(=O)(=O)NCC(=O)NNC(=O)c2csc(N3CCOCC3)n2)cc1	none
CCOC(=O)c1c(NC(=O)c2ccc(Br)cc2)sc2c1CCCC2	none
COc1ccc(NC(=S)NCc2ccc(F)cc2)c(OC)c1	D1 antagonist -31
CCc1ccccc1NC(=O)Nc1cccc(F)c1	D1 antagonist -42
COc1ccc(OC)c(CCNC(=O)Cn2sc3nc(C)cc(C)c3c2=O)c1	D1 antagonist -48
NC(=O)N/N=C/c1coc2ccc3ccccc3c2c1=O	D1 antagonist -71
CCOC(=O)N1CCN(Cc2nc3cc(NC(=O)c4ccc(F)cc4)ccc3n2C(C)C)CC1	none
CCOC(=O)CSc1nc(COc2ccccc2)nc2ccccc12	none
O=C(Nc1ccc(F)c(Cl)c1)c1cccnc1	none
Cc1ccc(CNC(=O)c2cccnc2Sc2cccc(Cl)c2)cc1	D1 ag 46
Cc1ccc(Oc2ncccc2C(=O)NCC(=O)O)cc1	D1 antagonist -88
Cc1cc(C)c2nc(NC3=NCN(CCN4CCOCC4)CN3)nc(C)c2c1	none
Cn1c(CN2CCN(C(=O)c3ccccc3)CC2)nc2cc([N+](=O)[O-])ccc21	none
Cc1ccc(OCc2cnc(Cl)s2)c(C)c1	none
Cc1ccc(-c2nnc(Nc3ccc(O)cc3)c3ccccc23)cc1S(=O)(=O)NC(C)(C)CO	D1 antagonist -44
O=c1[nH]c(CN2CCN(c3ccc(O)cc3)CC2)nc2scc(-c3ccc(Cl)cc3)c12	D1 antagonist -33
CCN(CC)CCNS(=O)(=O)c1ccc(C(=O)NN)cc1	D1 antagonist -35
C=CCOc1ccc(Br)cc1CNCCCN1CCOCC1	none
CCOC(=O)c1cnc2ccccc2c1Nc1cc(C(=O)O)ccc1C	TRHR enhancer 37
CCC(Sc1nc2cc(OC)c(OC)cc2c(=O)n1CCc1ccc(OC)c(OC)c1)C(=O)NCCOC (stereo unspecified)	D1 antagonist -30
CN1C(=O)C(C)(C)c2cc(S(=O)(=O)N3CCC(C(=O)NCc4ccc(Cl)cc4)CC3)ccc21	none
O=C(Nc1nnc(/C=C/c2ccccc2)s1)c1ccco1	TRHR enhancer 34
Oc1ccc(CN2CCc3ccccc3C2)c2cccnc12	none
CN(C)c1ccc(/C=C/C(=O)c2ccccc2O)cc1	D1 ag 35.1
Cc1nn(-c2ccccc2)c(-n2cccc2)c1C(=O)NCCc1ccc(Cl)cc1	D1 ag 68
O=C(NCc1cccs1)c1ccc(N2CCCC2=O)cc1	none
CN(CC1CCCN(CCc2cccc(C(F)(F)F)c2)C1)C(=O)c1ccco1 (stereo unspecified)	D1 antagonist -40
COc1c2occc2c(OC(C)=O)c2c(=O)cc(C)oc12	none
